Source: PubChem BioAssay (Tox21)
Inconclusive results are not listed. Active and inactive are the calls of the source. Calls come from the whole dose curve; as a rule, active = well fitted cell-killing curve with a large enough effect in the repeat runs; inconclusive = weak or mixed curves; inactive = no such curve, though single readings can be large or run the other way.

assay: qHTS assay to identify small molecule antagonists of the androgen receptor (AR) signaling pathway - cell viability counter screen (AID 743033; note: nearly all actives have a fitted effect of over 45% in size); settings: AR-bla HEK293 viability, CellTiter-Glo luminescence, 16 h; series mostly up to 58.5 µM
Text: National Center for Advancing Translational Sciences [NCATS]
NIH Chemical Genomics Center [NCGC]
U.S. Environmental Protection Agency [EPA]
National Institutes of Environmental Health Sciences [NIEHS]
National Toxicology Program [NTP]
U.S. Food and Drug Administration [FDA]
Androgen receptor (AR), a nuclear hormone receptor, plays a critical role in AR-dependent prostate cancer and other androgen related diseases. Endocrine disrupting chemicals (EDCs) and their interactions with steroid hormone receptors like AR may cause disruption of normal endocrine function as well as interfere with metabolic homeostasis, reproduction, developmental and behavioral functions. To identify the compounds that inhibit AR signaling, GeneBLAzer AR-UAS-bla-GripTite cell line (Invitrogen, Carlsbad, CA, USA) containing a beta-lactamase reporter gene under control of an Upstream Activator Sequence (UAS) stably integrated into HEK293 cells was used to screen the Tox21 10K compound library. The cytotoxicity of the Tox21 compound library against the AR-bla cell line was tested in parallel by measuring the cell viability using CellTiter-Glo assay in the same wells.
Tox21 Assay Protocol Summary:
AR-bla cells were dispensed at 2,000 cells/5 uL of assay medium per well into black wall/clear-bottom 1536-well plates using a Multidrop Combi (ThermoFisher Scientific, Waltham, MA) dispenser. After the assay plates were incubated at a 37C and 5% CO2 for 4 hr, 23 nL of compounds dissolved in DMSO, positive controls or DMSO only was transferred to the assay plate by a Pintool station (Kalypsys, San Diego, CA), followed by addition of 1 uL of agonist (R1881) in culture medium using a Bioraptr Flying Reagent Dispenser (FRD) workstation (Beckman Coulter, Indianapolis, IN, USA). The plates were incubated at a 37C and 5% CO2 for 16 h. After 1 uL of LiveBLAzerTM B/G FRET substrate was added using a Bioraptr FRD, the plates were incubated at room temperature for 2 h and fluorescence intensity was measured by an Envision plate reader (PerkinElmer, Shelton, CT). For cell viability readout that measures cytotoxicity, 4 ul/well of CellTiter-Glo reagent was added into the assay plates using a Bioraptr FRD. After 30 min incubation at room temperature, the luminescence intensity in the plates was measured using a ViewLux (PerkinElmer) plate reader.

Row | SMILES | outcome
1 | O=C(O)CCC(=O)Nc1ccc(S(=O)(=O)Nc2nccs2)cc1 | inactive
2 | O=C(O)Cc1ccccc1Oc1ccc(Cl)cc1Cl | inactive
3 | CN1C(CCl)Nc2cc(Cl)c(S(N)(=O)=O)cc2S1(=O)=O (stereo not given) | inactive
4 | CC12CCCC=C1C(=O)OC2=O (stereo not given) | inactive
5 | CCCCN=C(N)N=C(N)N | inactive
6 | CC(C)=CCC/C(C)=C\C#N | inactive
7 | O=c1c(O)c(O)c1=O | inactive
8 | C=CC(=O)CC | inactive
9 | Cc1ccccc1OCC(=O)O | inactive
10 | Cc1nnc(C(=O)NC(C)(C)c2nc(C(=O)NCc3ccc(F)cc3)c(O)c(=O)n2C)o1 | inactive
11 | CC(=O)OCC(=O)[C@@]1(O)CC[C@H]2[C@@H]3CCC4=CC(=O)C=C[C@]4(C)[C@H]3[C@@H](O)C[C@@]21C | inactive
12 | C=COCCCCO | inactive
13 | CC(CN1CC(=O)NC(=O)C1)N1CC(=O)NC(=O)C1 (stereo not given) | inactive
14 | Cc1ccc(S(=O)(=O)NC(=O)NN2CC3CCCC3C2)cc1 (stereo not given) | inactive
15 | CSC(=O)c1cccc2nnsc12 | inactive
16 | CCCCN1C(=O)c2ccccc2C1=O | inactive
17 | NCC1CCC(C(=O)Oc2ccc(CCC(=O)O)cc2)CC1 (stereo not given) | inactive
18 | CCC(=O)OCCOc1ccccc1 | inactive
19 | N=C(N)N | inactive
20 | Cc1ccc(NC(N)=O)cc1 | inactive

Row | SMILES | outcome
21 | Cc1cc(N)no1 | inactive
22 | CCCCCCCCCCCCCCCC/C=C/C1CC(=O)OC1=O (stereo not given) | inactive
23 | CC(C)(C)OC=O | inactive
24 | CCCCCCCC(=O)N(C)C | inactive
25 | NC[C@H]1O[C@H](O[C@H]2[C@H](O)[C@@H](O[C@H]3O[C@H](CO)[C@@H](O)[C@H](N)[C@H]3O)[C@H](N)C[C@@H]2N)[C@H](N)[C@@H](O)[C@@H]1O | inactive
26 | C=CCCCCCCCCCCCCCC | inactive
27 | CCC(C)c1nccnc1OC (stereo not given) | inactive
28 | Cc1ccc(O)c([N+](=O)[O-])c1 | inactive
29 | C=CCOC(=O)CCCCCCCC | inactive
30 | CCC(C)SSC(C)CC (stereo not given) | inactive
31 | CC(=O)SCC(CC(=O)c1ccc(C)cc1)C(=O)O (stereo not given) | inactive
32 | O=C(O)COc1ccc2ccccc2c1 | inactive
33 | C/C=C(\C)C(=O)OC/C=C(\C)CCC=C(C)C | inactive
34 | CC(=O)SC[C@@H](C)C(=O)N1CCC[C@H]1C(=O)N[C@@H](Cc1ccccc1)C(=O)O | inactive
35 | CC[N+](C)(CC)CC | inactive
36 | C=CCN1CCc2nc(N)sc2CC1 | inactive
37 | CC(O)C(CO)C(C)O (stereo not given) | inactive
38 | C[Si](C)(C)O[Si](O)(O)O | inactive
39 | CN(C)CCc1c[nH]c2ccc(C[C@H]3COC(=O)N3)cc12 | inactive
40 | CCCC(C)C(O)CC (stereo not given) | inactive
